# Rows were chosen to be rich in hits. Some 2.8% of all compounds tested hit in one or more screens of this group.
# KKLEB tox: CF airway cell cytotoxicity counter-screen; KKLEB CF airway cells viability, ATPlite luminescence, overnight; stronger effect = lower value; cells stimulated with P. aeruginosa culture filtrate; activity change (cytotoxicity), % at 5 µM; 360,000 compounds, 0.36% hits; AID 602141;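 active = corrected activity change at or below -50% at 5 µM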
# HIF-2a block: HIF-2a inhibition. 360,000 compounds, 0.72% hits. AID 624352. inhibition, % at 18.8 µM. 786-0 RCC cells HIF-2a reporter, luciferase luminescence, overnight;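 active = inhibition of the luminescence signal of 40% or more relative to plate controls, in a single-dose primary screen at 18.75 µM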
# Peg3 prom inh: Peg3 promoter activity inhibition | 360,000 compounds, 1.7% hits | inhibition, % at 20 µM | AID 588405 | HeLa PEG-Prom luciferase reporter, luminescence, overnight;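 active = inhibition of at least 50% at 20 µM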
# TRPM1 prom inh: MITF TRPM1 promoter inhibition in SK-MEL-5 cells; SK-MEL-5 TRPM1 promoter luciferase, 24 h; 330,000 compounds, 0.83% hits; inhibition, % at 12.5 µM;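 active = mean inhibition across replicates of 60% or more, whatever share of single replicates reaches that level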
# Shn3 3UTR inh: Schnurri-3 reporter inhibition in Clone20 osteoblasts; Clone20 osteoblast Shn3 3'UTR firefly luciferase, 24 h; inhibition, % at 12.5 µM; 360,000 compounds, 0.52% hits; AID 588674;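 active = mean inhibition of at least 75% with every replicate also reaching 75%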;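 also: 0% = median of neutral control wells and 100% = pilot-screen positive control compound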
# CF NFkB inh: cystic fibrosis NF-kB activation inhibition; KKLEB NF-kB-GFP reporter, PAF-induced, GFP fluorescence overnight; inhibition, % at 5 µM; 360,000 compounds, 0.86% hits; AID 588850;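 active = at least 50% inhibition at 5 µM, scaled per plate between neutral and stimulator controls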;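 also: PAF is a Pseudomonas aeruginosa culture filtrate used as stimulus; plate controls were PAF-stimulated DMSO wells for no effect and unstimulated DMSO wells for full effect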
# The depositor's hits bear a star; ? = inconclusive; . = no result shown; ! = not confirmed by another sample.
SMILES,KKLEB tox,HIF-2a block,Peg3 prom inh,TRPM1 prom inh,Shn3 3UTR inh,CF NFkB inh
Brc1ccc2c(c1)-c1ccccc1C1=NCCN12,-6.1,-56.5,87.3*,.,-9.7,-177.4
CC1=C(C(=O)N(C(C)C)C(C)C)CC(CC(=O)NC(c2ccccc2)c2ccccc2)C(=O)N1CCCN1CCCC1=O (stereo not given),-8.9,14.5,4.5,.,-20.3,-10.7
N#CCCCCN1CCCC1,6.1,10.1,-7.6,-6.2,-0.2,-8.5
CC1(C)CC1C(=O)Nc1ccc([N+](=O)[O-])cc1Br (stereo not given),-3.6,-13.1,-13.9,-19.5,9.0,8.9
Cc1cc(/C=C2\Cc3ccccc3C2=O)c(C)n1-c1ccccc1,-35.2,43.9*,48.8,43.9,46.6,-14.7
COc1ccc(-n2nc3c(N4CCC(C(=O)NCCc5ccccc5C)CC4)nnc(C)c3c2C)cc1,0.4,0.1,103.0*,88.7*,77.6,-2.8
CCOc1ccccc1CNC(=O)C1CCCN(c2nnc(C)c3c(C)n(-c4ccccc4)nc23)C1 (stereo not given),3.0,11.3,54.7*,81.4*,57.7,0.3
COc1ccc(C(C)=NNC(=O)c2cccc(S(=O)(=O)N3CCCC3)c2)cc1,-8.9,-3.5,4.3,15.5,12.8,0.0
COc1ccc(CC(N)c2csc(NC(=O)Nc3cccc(C(F)(F)F)c3)n2)cc1 (stereo not given),-11.1,3.3,96.6*,.,96.4*,3.5
CC(C)c1ccc(NC2CCCN(C(=O)c3ccsc3)C2)cc1 (stereo not given),-3.0,-14.7,1.4,17.2,-11.0,-6.9
O=C(Nc1ccccn1)c1ccc([N+](=O)[O-])o1,-4.3,-11.5,-6.1,-2.8,-29.1,30.8
O=C(OCc1ccccc1)N(CCCCN(CCCNCc1ccccc1)C(=O)OCc1ccccc1)CCCNCc1ccccc1,-90.3*,89.1*,108.1*,97.3*,99.1*,68.5*
CN(C)C1CCN(Cc2cc(COCc3ccccc3)c3cccnc3c2O)C1 (stereo not given),-9.2,2.4,35.8,73.2*,87.8*,21.4
COc1ccc(NC(=O)/C(Cl)=C(/Cl)S(=O)(=O)Cc2ccc(C)cc2)cn1,-70.9*,95.9*,105.1*,94.2*,?,86.6*
Fc1ccc(CNC(=S)Nc2cccc(C(F)(F)F)c2)cc1,-0.1,1.5,68.6*,-1.4,-0.6,1.7
Cc1ccc(-n2nc3c(N4CCC(C(=O)NCc5ccc(C)o5)CC4)nnc(C)c3c2C)cc1,1.6,6.6,-2.3,41.6,-33.4,6.1
CCN(CC(=O)NC1CCS(=O)(=O)C1)C(C)C(=O)Nc1ccc(F)cc1 (stereo not given),-16.1,-5.3,18.7,6.7,-1.3,-5.3
CC12CCCC[C@@H]1CCC1C2CCC2(C)C1CC[C@@]2(O)CNCCO (stereo not given in full),-9.0,10.4,109.6*,-19.3,21.4,19.3
CC(=O)c1ccc(N/N=C(/C(N)=O)C2=NC(C)(C)Cc3ccccc32)cc1,-15.9,31.3,76.7*,5.1,29.2,26.2
O=C(NC(=S)N1CCOCC1)c1cc2ccccc2o1,8.8,-44.2,-29.2,-24.1,-12.0,0.7
O=C(NCc1cccs1)C1C(=O)Nc2ccccc2C(=O)N1Cc1ccccc1 (stereo not given),.,12.4,.,.,.,.
Cc1cccc(Nc2nc(NCc3ccco3)c3ccccc3n2)c1,-4.9,-86.2,84.9*,7.1,88.4*,18.0
Cc1nn(-c2ccccc2)c(N2CCCC2)c1/C=N/NC(=O)c1cc(-c2ccccn2)nc2ccccc12,-6.7,16.2,56.8*,8.2,15.0,40.4
COc1ccc(-c2oc(NC(=O)CCl)c(C#N)c2-c2ccc(OC)cc2)cc1,-9.5,15.4,102.4*,43.2,.,11.4
C=CCn1c(SCC(=O)N(C)CC(=O)Nc2ccc(C)cc2)nnc1-c1ccncc1,-10.8,5.8,6.8,6.4,-9.7,9.3
NC(=O)CC(NC(=O)Cc1ccc(Br)cc1)c1ccc(N2CCC(Cc3ccccc3)CC2)c([N+](=O)[O-])c1 (stereo not given),-41.9,11.9,51.4*,42.9,34.5,30.6
O=C(Oc1c(CN2CCOCC2)cc(Cl)c2cccnc12)c1cccs1,3.5,13.0,26.1,69.2*,45.1,-2.2
CCN(CC)c1ccc(C=Nc2cccc(S(=O)(=O)N3CCOCC3)c2)c(O)c1,-3.2,4.2,1.5,4.9,-2.2,-21.1
COCCn1c(N)c(S(=O)(=O)c2cccs2)c2nc3ccccc3nc21,8.7,14.2,12.5,-11.0,-20.5,-7.0
